Sampled rows, rich in hits. Any-hit rate of the full collection: about 3.6%.
LDHA block: qHTS assay for inhibitors of human lactate dehydrogenase; actives 0.15% (n = 480,000); activity change, % (values are at about 110 or 230 µM); purified LDHA, NADH/diaphorase-resazurin fluorescence; hits give low values; in the data active = activity change below about -30%;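 note: plate controls were DMSO wells for no effect and wells without enzyme for full effect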
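Remaining NADH was detected by diaphorase (0.133 mg/mL) converting 37 µM resazurin to fluorescent resorufin, read at 0 and 20 minutes. The preceding 5-minute room-temperature reaction used 2 nM LDHA, 0.2 mM sodium pyruvate and 0.06 mM NADH at pH 7.4.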
D1 potentiator: Potentiators of Human D1 Dopamine Receptor: qHTS | D(1A) dopamine receptor (Homo sapiens), P21728 | AID 504651, 2011 | potentiation, % at 10 µM | HEK293 TREx D1 cells, calcium flux, dopamine EC20 potentiation | actives 0.036% (n = 360,000); in the data active = potentiation above about 30%; note: 0% is about no effect
TRHR ag: qHTS for Small Molecule Agonists and Allosteric Enhancers of Human TRH Receptor: Primary Screen for Agonists; actives 0.18% (n = 360,000); TRHR cells, calcium flux fluo-8, FDSS agonist mode; Thyrotropin-releasing hormone receptor (Homo sapiens), P34981; AID 493084, 2011; activation, % at 2 µM; note: 0% is about no effect
Target sequence (P34981 whole entry, looked up): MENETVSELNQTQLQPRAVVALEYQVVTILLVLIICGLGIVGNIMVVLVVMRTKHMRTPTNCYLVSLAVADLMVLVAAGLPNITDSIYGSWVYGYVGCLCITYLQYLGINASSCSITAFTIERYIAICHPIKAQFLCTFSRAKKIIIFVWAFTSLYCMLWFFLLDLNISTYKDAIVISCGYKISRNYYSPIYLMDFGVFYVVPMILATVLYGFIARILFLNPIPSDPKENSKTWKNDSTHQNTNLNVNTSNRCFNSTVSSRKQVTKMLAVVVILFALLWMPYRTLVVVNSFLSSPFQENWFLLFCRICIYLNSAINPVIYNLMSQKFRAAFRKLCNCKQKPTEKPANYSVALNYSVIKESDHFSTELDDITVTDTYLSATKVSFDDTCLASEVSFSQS
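Steps: seed TRHR cells overnight; add fluo-8 no-wash Ca dye, RT 30 min–1.5 h; record 10 s baseline; pin-transfer compounds; monitor fluorescence 1 cycle/s for the agonist window. Calcium increases flag candidate agonists.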
TRHR enhancer: qHTS for Small Molecule Agonists and Allosteric Enhancers of Human TRH Receptor: Primary Screen for Enhancers; TRHR cells, fluo-8 calcium fluorescence, EC20 TRH enhancement; actives 0.66% (n = 360,000); enhancement, % at 2 µM; in the data active = enhancement above about 30%; note: 0% is about no effect
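TRHR-expressing cells loaded with fluo-8 calcium dye were read kinetically (ex 480/em 530) during compound addition, then stimulated with an EC20 of TRH (10 nM final). Enhancement of the Gq-mediated intracellular calcium response was scored.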
D1 antag: Antagonist of Human D 1 Dopamine Receptor: qHTS. actives 3.2% (n = 360,000). activity change, negative = inhibition, % at 10 µM. HEK293 TREx D1 cells, calcium flux, dopamine EC80; hits give low values. AID 504652, 2011. D(1A) dopamine receptor (Homo sapiens), P21728; in the data active = activity change below about -30%; note: % is set by controls: 0 for no effect and ±100 for the full control effect
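Inducible Hek293 Trex D1 cells (tetracycline, overnight, 30 C). Calcium dye 30–90 min RT. Antagonist mode: EC80 dopamine added after 180 s compound read.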
D1 agonist: Allosteric Agonists of the Human D1 Dopamine Receptor: qHTS; D(1A) dopamine receptor (Homo sapiens), P21728; HEK293 T-REx D1 cells, calcium flux, agonist mode; activation, % at 2 µM; actives 1% (n = 360,000); AID 504660, 2011; note: 0% is about no effect
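Inducible HEK293 T-REx D1 cells, force-coupled to calcium signalling, were plated at 4000 cells/well with tetracycline and held overnight at 30 C. After no-wash calcium dye loading, compound-evoked calcium rise over 180 s flagged agonists.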
Active calls of the source: *; . = no result shown. Cut-off read from the data, not from the text of the source, unless noted: active = activation above about 30%; inactive = the rest.

SMILES	LDHA block	D1 potentiator	TRHR ag	TRHR enhancer	D1 antag	D1 agonist
CCOc1ccc(NC(=O)CSc2nc(-c3ccc(F)cc3)cc(C(F)(F)F)c2C#N)cc1	-14.6	-7.7	2.9	1.1	-13.4	7.7
CCCCN(C)CC(O)Cn1cc(/C=C/C(=O)c2ccc(C)cc2)c2ccccc21 (stereo unspecified)	0.0	-5.1	2.2	0.8	-18.0	33.1*
C/C(=N\OCC(=O)OCC(=O)Nc1cc(S(C)(=O)=O)ccc1Cl)c1ccc2c(c1)OCO2	1.2	-0.5	-0.9	-7.5	-14.4	5.1
O=C(CC1C(=O)NCCN1Cc1cccc(F)c1)NCCCN1CCCC1=O (stereo unspecified)	-3.6	-9.1	1.0	1.3	-0.7	-0.6
COc1ccc(C(=O)CSc2nnc3c(=O)n(-c4cc(Cl)ccc4C)ccn23)cc1OC	3.6	.	.	.	.	.
CC1(C)C(C=C(Cl)Cl)C1C(=O)Nc1ccc([N+](=O)[O-])cc1 (stereo unspecified)	-2.0	-7.0	1.4	-6.5	-31.0*	6.0
CCOc1ccc(Nc2cc(C)nc(-n3nc(C)cc3C)n2)cc1	-1.6	-5.3	-0.8	-6.7	-33.2*	1.3
O=C(CN1CCCC1c1ccc2c(c1)OCCCO2)Nc1ccccc1Cl (stereo unspecified)	6.9	.	.	.	.	.
CS(=O)Cc1cccc(C(=O)O)c1 (stereo unspecified)	12.8	.	.	.	.	.
COc1ccc(-c2nc(C#N)c(NC(C)c3ccccc3)o2)cc1 (stereo unspecified)	42.6	.	.	.	.	.
O=C(NCCN1CCN(c2cccc(Cl)c2)CC1)C1COc2ccccc2C1 (stereo unspecified)	-3.5	-5.0	0.1	22.7	-86.5*	7.8
CC(C)CN(C(=O)COC(=O)c1ccc([N+](=O)[O-])o1)C1CCS(=O)(=O)C1 (stereo unspecified)	-1.7	-7.5	1.3	-0.3	-32.4*	2.0
COc1ccc(CCNc2ccc(N3C(=O)CC(C)C3=O)cc2[N+](=O)[O-])cc1OC (stereo unspecified)	0.5	-7.0	0.3	-3.8	-33.6*	16.6
Cc1cc(-c2ccc(C)c(S(=O)(=O)NCC3CCN(Cc4cccc(F)c4)CC3)c2)on1	-0.7	-7.7	0.9	-3.3	-23.4	15.2
O=C(CCc1nc(-c2ccccc2)c(-c2ccccc2)o1)N1CCCCC1	-1.3	.	.	.	.	.
COc1ccc(C(=O)/C(C#N)=C\c2ccc(Cl)cc2Cl)cc1	0.5	.	.	.	.	.
CCOc1ccc(CNC(=O)Cn2ccc3cc(S(=O)(=O)N4CCCCC4)ccc32)cc1	1.8	-1.0	0.0	5.1	-34.8*	1.4
Cn1nnnc1SCCCNCc1ccc(-c2ccc(Br)cc2)o1	-10.8	-0.5	0.9	1.6	-21.2	41.3*
CCN(CC)S(=O)(=O)c1ccc(C)c(NCc2ccccc2C#N)c1	4.6	.	.	.	.	.
COc1ccc(C)cc1-n1nnnc1SCC1CCCCO1 (stereo unspecified)	2.6	-4.8	-0.4	8.5	-35.9*	18.1
OCCN1CCN(CCCN2c3ccccc3Sc3ccc(Cl)cc32)CC1	-0.6	-5.8	1.8	1.0	-83.1*	11.7
CN(CC(=O)Nc1ccccc1C(F)(F)F)C(=O)COc1ccc2oc3c(c2c1)CCCC3	13.3	.	.	.	.	.
COc1cccc(-c2nc3c(c(=O)[nH]c(=O)n3Cc3ccccc3)n2CCO)c1OC(F)F	-7.6	-3.2	-1.0	7.5	-43.2*	5.4
CCCc1nc2ccccc2n1CC(O)COc1ccc(NC(C)=O)cc1 (stereo unspecified)	-1.1	-3.9	-0.2	6.7	-33.5*	2.7
CSc1ccc(CNCc2ccc3c(c2)OCO3)cc1	-14.2	-3.8	-0.7	1.6	-4.2	36.0*
Cn1c(=O)c2c(ncn2C(C(=O)Nc2ccc(F)cc2)c2ccccc2)n(C)c1=O (stereo unspecified)	3.1	.	.	.	.	.
CSc1nnc(-c2sccc2-n2cccc2)o1	-4.9	0.2	-0.3	-0.4	11.4	-0.2
COc1c(CC=C(C)C)cc(C2CC(=O)c3c(O)cc(O)cc3O2)cc1CC=C(C)C (stereo unspecified)	-11.6	-8.3	0.0	33.0*	-13.1	2.6
CCCCC(CC)C(=O)NCC(C)(C)CNC(=O)C(CC)CCCC (stereo unspecified)	-8.1	.	.	.	.	.

Screens deposited in PubChem by National Center for Advancing Translational Sciences (NCATS).
